Compound activity: PubChem, National Center for Advancing Translational Sciences (NCATS)
B2AR arrestin: qHTS assay of beta-arrestin-biased ligands of beta2-adrenergic receptor; Beta-2 adrenergic receptor (Homo sapiens), P07550; beta-arrestin recruitment to beta2AR, cell-based reporter; Potency, µM (titrated, usually from 46.1 µM), for the others: at the highest dose activation, most hits filed as activators; 0.02% of 330,000 active; AID 492947, 2010;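 also: 0% = DMSO controls and full agonism = EC100 isoproterenol or metaproterenol; nearly all actives have a fitted effect of over 65% in size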
Target sequence (P07550 whole entry, looked up): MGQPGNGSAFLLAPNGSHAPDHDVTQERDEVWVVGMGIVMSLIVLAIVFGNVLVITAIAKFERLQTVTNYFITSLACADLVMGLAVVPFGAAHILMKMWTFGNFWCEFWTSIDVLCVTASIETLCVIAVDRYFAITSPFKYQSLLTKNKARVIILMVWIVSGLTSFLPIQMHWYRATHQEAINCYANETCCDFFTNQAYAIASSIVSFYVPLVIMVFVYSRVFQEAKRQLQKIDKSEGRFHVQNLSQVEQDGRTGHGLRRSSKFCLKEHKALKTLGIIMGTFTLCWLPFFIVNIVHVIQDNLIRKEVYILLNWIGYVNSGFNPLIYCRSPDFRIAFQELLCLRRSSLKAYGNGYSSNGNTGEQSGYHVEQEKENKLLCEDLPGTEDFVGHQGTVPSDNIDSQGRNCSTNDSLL
Chronic BCR inh: qHTS Assay to Find Inhibitors of Chronic Active B-Cell Receptor Signaling | ABC-DLBCL IkBa-CBG/CBR reporter, luminescence ratio, 4 h | Potency, µM (doses to about 46.1 µM), inactives show at the top dose activity change, negative = inhibition, hits mostly inhibitors | 0.05% of 340,000 active; active = well fitted inhibition curve with a large enough effect in the signal ratio, with a control signal flat, not every such curve was filed as active; inconclusive = small, poorly fitted or top-dose-only effect, or effect the other way, or a change in a side signal; the % refers to the signal ratio;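 also: plate controls were basal doxycycline-induced cells for no effect and cells given 10 µM MG132 for full effect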
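Compounds up to 46 uM were incubated four hours with TMD8 cells whose green CBG68 luciferase is fused to IkappaBalpha; red CBR luminescence normalised the signal, and concentration-effect curves were fitted to fusion, red and ratio data.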
MBNL1 CUG block: qHTS Assay for Inhibitors of MBNL1-poly(CUG) RNA binding; Muscleblind-like protein 1 (Homo sapiens), Q9NR56; TR-FRET MBNL1-His/biotin-(CUG)12 binding, 665/545 ratio; Potency, µM (highest dose often 57.5 µM), without a hit: at the highest dose activity change, negative = inhibition, most hits filed as inhibitors; 0.036% of 280,000 active; AID 2675, 2010; active = well fitted inhibition curve with a large enough effect in the signal ratio, with a control signal flat, not every such curve was filed as active; inconclusive = small, poorly fitted or top-dose-only effect, or effect the other way, or a change in a side signal; inactive = no such curve, though single readings can be large or run the other way; the % refers to the signal ratio
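His-tagged MBNL1 binding to biotinylated (CUG)12 RNA was measured by TR-FRET using terbium anti-His antibody (0.055 ng/ul final) and streptavidin-XL665 (5 nM final). Compounds were titrated 92 nM to 58 uM; 60 min at room temperature.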
GLS inh: qHTS for Inhibitors of Glutaminase (GLS). 0.21% of 410,000 active. GLS enzymatic activity, qHTS titration. Potency, µM (series often up to 45.5 µM), without a hit: top-dose activity change, negative = inhibition, hits mostly inhibitors. Glutaminase kidney isoform, mitochondrial (Homo sapiens), O94925
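hKGA; 45 mM KH2PO4 pH 8.2 + 0.02% Tween-20; cpd via pin tool; 1 mM Gln soln; GluOx/HRP/Amplex Red; RT 30 min; fluor. t0 & final.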
Anesthetic bind: qHTS Assay for Identification of Novel General Anesthetics; 0.074% of 350,000 active; Ferritin light chain (Equus caballus), P02791; AID 485281, 2010; Potency, µM (doses to about 77.5 µM), for inactives: at the top dose activity change, negative = displacement, hits mostly inhibitors; apoferritin/1-aminoanthracene competitive binding, fluorescence; also: nearly all actives have a fitted effect of over 20% in size
Target sequence (P02791 2-175 limits assumed): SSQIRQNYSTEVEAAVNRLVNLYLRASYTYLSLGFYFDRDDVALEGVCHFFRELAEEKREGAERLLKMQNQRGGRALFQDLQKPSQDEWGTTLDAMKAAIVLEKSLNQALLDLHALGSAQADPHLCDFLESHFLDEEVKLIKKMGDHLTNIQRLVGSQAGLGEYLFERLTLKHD
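Steps: apoferritin (10 uM) was premixed with half-saturated 1-AMA in PBS, compounds were pin-transferred, plates stood 10 min at room temperature, fluorescence was read at 380/535 nm, and curves were fitted with a Hill equation.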
The depositor's hits bear a star; [ ] = dose if it differs, or a comment. A selection: hits, their analogues and other compounds. The true share with any hit is near 0.35%. Unless noted, calls follow the shape of the dose curve; as a rule, active = well fitted curve in the direction sought with a large enough effect; inconclusive = small, poorly fitted or top-dose-only effect, or another doubt; inactive = no such curve, though single readings can be large; an effect the other way counts as inactive or inconclusive. Unless noted, % is scaled to controls: 0 for no effect and ±100 for the full control effect; potency is read from the fitted curve at half-maximal effect.

`COC12c3ccccc3-c3ccccc3C1C(C(=O)O)C2C(=O)O` (stereo not drawn) gave GLS inh 17.8µM*.
Screening C[C@H]1[C@@H]2Cc3ccc(O)cc3[C@]1(C)CCN2C returned GLS inh 53.7%[231 µM].
Screening Nc1nc(/C(=C/CC(=O)O)C(=O)NC2C(=O)N3C(C(=O)O)=CCSC23)cs1 (stereo not drawn) returned GLS inh 25.1µM* and Anesthetic bind 2.9%.
Screening Oc1ccc2c3c1OC1C(O)C=CC4[C@@H](C2)NCC[C@]314 (stereo partly drawn) returned GLS inh 64.7%[99.4 µM].
For CCn1ncc(-c2ccnc3cc(C(=O)O)nn23)c1C the results were B2AR arrestin 0.2%, Chronic BCR inh -2.9%, MBNL1 CUG block inconclusive, GLS inh 3.16µM* and Anesthetic bind 146.7%.
`CN1CCN(c2ccc(/C=C3\C(=O)NC(=S)N(c4cccc(Br)c4)C3=O)o2)CC1` gave B2AR arrestin -1.1%, Chronic BCR inh inconclusive, MBNL1 CUG block inconclusive, GLS inh 11.2µM* and Anesthetic bind 6.1%.
For CN1C(=O)C(=Cc2ccc(Sc3ccccc3)o2)C(=O)N(C)C1=S the results were GLS inh -11.7%.
CC(=O)OC1CC(OC2C(O)CC(OC3C(O)CC(O[C@H]4CC[C@]5(C)C6CC[C@]7(C)[C@@H](C8=CC(=O)OC8)[C@@H](O)C[C@]7(O)[C@@H]6CC[C@@H]5C4)OC3C)OC2C)OC(C)C1OC1OC(CO)C(O)C(O)C1O (stereo partly drawn) was read as GLS inh -4.4%.
`CCOC(=O)C1CCN(/C=C2/C(=O)NC(=O)N(Cc3ccco3)C2=O)CC1` gave B2AR arrestin 0.2%, Chronic BCR inh -0.7%, MBNL1 CUG block -0.6%, GLS inh 7.08µM* and Anesthetic bind -18.6%.
Screening C[C@]12CC[C@@H]3c4cc(O)c(O)cc4CC[C@H]3[C@@H]1CC[C@@H]2O returned B2AR arrestin -0.7%, Chronic BCR inh inconclusive, MBNL1 CUG block 4.8%, GLS inh 8.91µM* and Anesthetic bind -7.2%.
`O=c1c2ccccc2[se]n1-c1ccccc1` gave B2AR arrestin -1.9%, Chronic BCR inh inconclusive, MBNL1 CUG block 15.7%, GLS inh 6.31µM* and Anesthetic bind inconclusive.
`[Hg+][c]1ccccc1` gave GLS inh 12.6µM*.
CC1Oc2cc3c(-c4c(O)cc(O)c5c(O)c6c(cc45)OC(C)C(C)C6=O)c(O)cc(O)c3c(O)c2C(=O)C1C (stereo not drawn) was read as B2AR arrestin -0.1%, Chronic BCR inh inconclusive, MBNL1 CUG block -9.3%, GLS inh 7.94µM* and Anesthetic bind inconclusive.
O=C1NC(=S)N(c2ccc(F)cc2)C(=O)/C1=C/c1ccco1 was read as B2AR arrestin -1.1%, Chronic BCR inh 4.2%, MBNL1 CUG block 4.6% and Anesthetic bind inconclusive.
For CN[C@H]1C[C@@H](N)[C@H](O)[C@@H](O[C@@H]2O[C@H](CO)[C@H](O)[C@@H]3O[C@]4(O[C@@H]23)O[C@H]([C@@H](N)CO)[C@H](O)[C@@H](O)[C@H]4O)[C@@H]1O the results were GLS inh 1.1%.
Screening CC(C)[C@@]1(NC(=O)[C@H]2C[C@H]3c4cccc5[nH]cc(c45)C[C@@H]3N(C)C2)O[C@]2(O)[C@H]3CCCN3C(=O)CN2C1=O (tested in a mixture with another compound) returned GLS inh 7.7%.
For CC1=C(C(=O)O)N2C(=O)[C@@H](NC(=O)CCCC(=O)O)[C@H]2SC1 the results were B2AR arrestin -0.5%, Chronic BCR inh 2.7%, MBNL1 CUG block -10.9%, GLS inh 0.6% and Anesthetic bind -1.2%.
For O=c1c2ccccc2nc(-c2ccccc2)n1-c1ccccc1 the results were B2AR arrestin 0.1%, Chronic BCR inh 12.9%, MBNL1 CUG block -9.1%, GLS inh 2.1% and Anesthetic bind 2.0%.
Screening Oc1ccc2c3c1O[C@H]1[C@@H](O)C=CC4[C@@H](C2)NCC[C@@]341 (stereo partly drawn) returned GLS inh -7.1%.
CN1C(=O)C(=Cc2ccc(Sc3ccccc3)o2)C(=O)N(C)C1=O was read as B2AR arrestin -0.3%, Chronic BCR inh 0.5%, MBNL1 CUG block -5.1%, GLS inh 4.47µM* and Anesthetic bind 2.1%.
O=C(CNC(=O)c1ccc(Cl)cc1)OCC(=O)c1ccc2c(c1)OCCO2 was read as B2AR arrestin -0.1%, Chronic BCR inh 7.3%, MBNL1 CUG block 1.2%, GLS inh -0.2% and Anesthetic bind 10µM*.
Screening Cc1nnc2n1-c1ccc(Cl)cc1C(c1ccccc1Cl)=NC2 returned GLS inh 7.4%.
For O=C1NC(=O)C(=Cc2ccco2)C(=O)N1 the results were GLS inh 11.2µM*.
For Cc1cccc(N2C(=O)NC(=O)/C(=C/c3ccc([N+](=O)[O-])o3)C2=O)c1 the results were B2AR arrestin -0.4%, Chronic BCR inh 20.6%, GLS inh 7.08µM* and Anesthetic bind -9.8%.
For Cc1cc(/C=C2\C(=O)NC(=O)N(Cc3ccccc3)C2=O)c(C)n1-c1ccc(Cl)c(C(=O)O)c1 the results were B2AR arrestin 0.0%, Chronic BCR inh 2.0%, MBNL1 CUG block -14.7%, GLS inh 10µM* and Anesthetic bind -17.1%.
COc1ccc(/C=C2/C(=O)NC(=O)N(Cc3ccco3)C2=O)cc1 was read as B2AR arrestin 0.5%, Chronic BCR inh 1.8%, MBNL1 CUG block -3.9% and Anesthetic bind -14.6%.
For Cc1ccc(N2C(=O)NC(=O)/C(=C/c3ccc(-c4ccc(C(=O)O)c(Cl)c4)o3)C2=O)cc1 the results were B2AR arrestin 0.1%, Chronic BCR inh 5.0%, MBNL1 CUG block 2.4%, GLS inh 11.2µM* and Anesthetic bind -0.3%.
Screening C#C[C@]1(OC(=O)CCCCCC)CC[C@H]2C3CCC4=CC(=O)CC[C@@H]4[C@H]3CC[C@@]21C (stereo partly drawn) returned GLS inh -2.4%.
`CCC1CC2CC3c4[nH]c5ccc(OC)cc5c4CCN(C2)C13` (stereo not drawn) gave GLS inh 21.1%[99.4 µM].
`CCNC(C)Cc1ccc2c(c1)OCO2` (stereo not drawn) gave GLS inh -0.9%[99.4 µM].
